From PubChem BioAssay (NCATS)
Results filed as inconclusive are left out. Where a call stands in place of a potency, no number is given. Unmarked numbers belong to inactive results. The source made the active and inactive calls. Calls follow the shape of the dose curve; as a rule, active = well fitted curve in the direction sought with a large enough effect; inconclusive = small, poorly fitted or top-dose-only effect, or another doubt; inactive = no such curve, though single readings can be large; an effect the other way counts as inactive or inconclusive.

Columns and labels:
[1] = Quantitative highthroughput screen to assess conditional lethalithy of NOMO1 cells grown in RPMI1640 with untreated serum (RPMI+s) (AID 1963876); also: nearly all actives have a fitted effect of over 35% in size
Method in brief: (§1)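 Each medium arm—HPLM with 10% dialyzed FBS, or RPMI1640 with 5 mM glucose and 10% untreated or dialyzed FBS—was screened against an 11-point, 3-fold compound titration for 48 h at 37 °C, with CellTiter-Glo luminescence as endpoint.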

[2] = Quantitative highthroughput screen to assess conditional lethalithy of NOMO1 cells grown in RPMI1640 with dialyzed fetal bovine serum (RPMI+ds) (AID 1963877); also: nearly all actives have a fitted effect of over 30% in size; as to viability: series mostly up to about 46 µM
Method in brief: as §1

[3] = Quantitative highthroughput screen to assess conditional lethalithy of NOMO1 cells grown in Human Plasma-Like Medium with dialyzed fetal bovine serum (HPLM+ds) (AID 1963878); also: nearly all actives have a fitted effect of over 35% in size
Method in brief: as §1

[4] = Quantitative highthroughput screen to assess conditional lethalithy of P12 Ichikawa cells grown in Human Plasma-Like Medium with dialyzed fetal bovine serum (HPLM+ds) (AID 1963879); settings: Potency: viability; also: nearly all actives have a fitted effect of over 35% in size; as to viability: series mostly up to about 46 µM
Method in brief: as §1

[5] = Quantitative highthroughput screen to assess conditional lethalithy of P12 Ichikawa cells grown in RPMI1640 with dialyzed fetal bovine serum (RPMI+ds) (AID 1963880); settings: Potency: P12-Ichikawa viability; also: nearly all actives have a fitted effect of over 35% in size
Method in brief: as §1

[6] = Quantitative highthroughput screen to assess conditional lethalithy of P12 Ichikawa cells grown in RPMI1640 with untreated serum (RPMI+s) (AID 1963881); settings: Potency: viability; also: nearly all actives have a fitted effect of over 35% in size; as to viability: series mostly up to about 46 µM
Method in brief: as §1

[7] = Quantitative highthroughput screen to assess conditional lethalithy of SEM cells grown in Human Plasma-Like Medium with dialyzed fetal bovine serum (HPLM+ds) (AID 1963882); also: nearly all actives have a fitted effect of over 35% in size; as to viability: series mostly up to about 46 µM
Method in brief: as §1

[8] = Quantitative highthroughput screen to assess conditional lethalithy of SEM cells grown in RPMI1640 with dialyzed fetal bovine serum (RPMI+ds) (AID 1963884); also: nearly all actives have a fitted effect of over 35% in size; as to viability: series mostly up to about 46 µM
Method in brief: as §1

[9] = Cellular viability qHTS for adrenocortical cancer (ACC) cell line SW-13 (AID 1963989); settings: SW-13 ACC cells viability, CellTiter-Glo, 48 h; activity (max response): hits give low values; also: nearly all actives have a fitted effect of over 65% in size;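 as to activity (max response): cells grown in serum-free medium with ITS supplement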
Method in brief: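 Compound titrations (up to 46 uM final, in DMSO) were applied to SW-13 cells for 48 h at 37C/5% CO2. Reading used CellTiter-Glo after 20 min at room temperature; fitted curves yielded IC50 and efficacy.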

[10] = Cellular viability qHTS for adrenocortical cancer (ACC) cell line NCI-H295R (AID 1963990); also: nearly all actives have a fitted effect of over 60% in size
Method in brief: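 Readout: CellTiter-Glo luminescence, 20 min RT. Exposure: 48 h, 37C/5% CO2. Cells: NCI-H295R, ITS-DMEM serum-free. Range: up to 46 uM. Analysis: 4PL fit, IC50 plus efficacy.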

[11] = Quantitative highthroughput screen to assess conditional lethalithy of SEM cells grown in RPMI1640 with unreated serum (RPMI+s) (AID 1963883); also: nearly all actives have a fitted effect of over 35% in size
Method in brief: as §1
Potency is read from the fitted curve at half-maximal effect.

Structure (SMILES)	Potency [1]	Potency [2]	Potency [3]	Potency [4]	Potency [5]	Potency [6]	Potency [7]	Potency [8]	Potency [9]	Potency [10]	Potency [11]	activity (max response) [9]	activity change, negative = viability loss [10]
O=Nc1c(-c2c(O)[nH]c3cc(Br)ccc23)[nH]c2ccccc12	14.8 µM (active)	10.5 µM (active)	5.9 µM (active)	4.18 µM (active)	5.9 µM (active)	4.69 µM (active)	0.833 µM (active)	0.833 µM (active)	11.2 µM (active)	10 µM (active)			
O=C(C=Cc1cccnc1)NCCCCC1CCN(C(=O)c2ccccc2)CC1	0.0059 µM (active)	0.0033 µM (active)	0.0026 µM (active)	0.003 µM (active)	0.0053 µM (active)	0.0047 µM (active)		0.0019 µM (active)			0.0026 µM (active)		
COc1ccc2cc([S+]([O-])Cc3ncc(C)c(OC)c3C)nc2c1	inactive	inactive	inactive	inactive	inactive	inactive		0.935 µM (active)					
COc1cc([C@H]2Oc3cc([C@H]4Oc5cc(O)cc(O)c5C(=O)[C@H]4O)ccc3O[C@H]2CO)ccc1O	inactive	inactive	inactive	inactive	inactive	inactive					inactive		
CCOC(=O)C1=C[C@@H](OC(CC)CC)[C@H](NC(C)=O)[C@@H](N)C1	inactive	inactive	inactive	inactive	inactive	inactive		inactive		inactive	inactive	7.32%	
CCC1=C(C)CN(C(=O)NCCc2ccc(S(=O)(=O)NC(=O)NC3CCC(C)CC3)cc2)C1=O (stereo not given)	inactive	inactive	inactive	inactive	inactive	inactive				inactive	inactive	-7.59%	
C[N+]1(C)[C@@H]2CC(OC(=O)[C@H](CO)c3ccccc3)C[C@H]1[C@H]1O[C@@H]12 (stereo not given in full)	inactive	inactive	inactive	inactive	inactive	inactive	inactive	inactive					
CC1(O)CC(c2nc(-c3ccc4ccc(-c5ccccc5)nc4c3)c3c(N)nccn23)C1 (stereo not given)	3.72 µM (active)	3.72 µM (active)	2.35 µM (active)	7.43 µM (active)	5.9 µM (active)	4.69 µM (active)		2.35 µM (active)			1.18 µM (active)	-21%	
O=C(C=Cc1ccc(CN(CCO)CCc2c[nH]c3ccccc23)cc1)NO	0.59 µM (active)	0.743 µM (active)	0.59 µM (active)	0.418 µM (active)	0.418 µM (active)	0.332 µM (active)		0.296 µM (active)			0.264 µM (active)		
C[C@H](NC(=O)c1sccc1OCc1ccc(Cl)cc1)c1ccccc1	inactive	inactive	inactive	inactive	inactive	inactive			25.1 µM (active)	28.2 µM (active)			
CC=C1C2C=C(C)CC1(N)c1ccc(=O)[nH]c1C2 (stereo not given)	inactive	inactive	inactive	inactive	inactive	inactive		inactive			inactive		
O=NN(CCCl)C(=O)NCCCl	inactive	inactive	inactive	inactive	inactive	inactive	inactive	inactive				15.2%	
CS(=O)(=O)c1ccc(Oc2cc(F)cc(C#N)c2)c2c1[C@H](O)C(F)(F)C2	inactive	inactive	inactive	inactive	inactive	inactive				inactive		10.8%	
COc1cc(Cl)cn2c(-c3cccc(NC4CNC4)n3)cnc12	inactive	inactive	inactive	inactive	inactive	inactive		inactive			inactive		
C=C1[C@H](n2cnc3c(=O)[nH]c(N)nc32)C[C@H](O)[C@H]1CO	18.7 µM (active)	3.72 µM (active)	4.18 µM (active)	2.64 µM (active)	1.18 µM (active)	2.96 µM (active)	0.187 µM (active)	0.0469 µM (active)					
CCCCc1ccc(NS(=O)(=O)c2ccc(C)c(C(=O)N3CCN(c4cccc(C)c4C)CC3)c2)cc1	inactive	inactive	inactive	inactive	inactive	inactive	inactive	inactive		44.7 µM (active)			
Nc1ccn(C[C@@H](CO)OCP(=O)(O)O)c(=O)n1	inactive	inactive	inactive	inactive	inactive	inactive	inactive	inactive				-11.5%	1.71% [at 9.17 µM]
O=[N+]([O-])c1ccc(Nc2ccccc2-c2ccccc2)c2nonc12	inactive	inactive	inactive	inactive	inactive	inactive			8.91 µM (active)	11.2 µM (active)			
CC1(C)SCCN(S(=O)(=O)c2ccc(OCC#CCO)cc2)[C@@H]1C(=O)NO	inactive	inactive	inactive	inactive	inactive		inactive	inactive			inactive		
NS(=O)(=O)c1cc(C(=O)O)c(NCc2ccco2)cc1Cl	inactive	inactive	inactive	inactive	inactive	inactive				inactive		-1.8%	
CC(=O)OCC(=O)[C@@]1(O)CC[C@H]2[C@@H]3CCC4=CC(=O)C=C[C@]4(C)[C@@H]3[C@@H](O)C[C@@]21C	inactive	inactive	inactive	inactive		inactive		inactive			inactive		
